This excerpt belongs to a sample that is enriched for hits.
KDM5B inhibitor: KDM5B demethylase inhibition; Q9UGL1; KDM5B demethylase, FDH-coupled NADH fluorescence (FDH is formaldehyde dehydrogenase); Potency, µM (highest dose often 57.7 µM), usual class: inhibitors; 2.6% of 220,000 active; AID 1347165; active = well fitted inhibition curve with a large enough effect; note: 0% is about no effect; nearly all actives have a fitted effect of over 70% in size
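Coupled FDH/NAD⁺ fluorescence readout. KDM5BΔAP 200 nM final; compound titration, 10 min RT preincubation; substrate mix 12.5 µM H3K4me3, 25 µM 2-OG, 50 µM Fe(II), 100 µM ascorbate, 0.25 mM NAD⁺, 0.25 U/mL FDH; ΔRFU over 30 min.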
* hit, by the source's call; i = inactive. Potency is the fitted concentration of half-maximal effect.

SMILES	KDM5B inhibitor
COc1cc(-c2onc(C)c2C(=O)NCCCOC(C)C)cc(OC)c1OC	32µM*
CCOc1ccccc1NC(=O)c1c(NCc2cccs2)sc2c1CCC(C)C2 (centres undefined)	i
CCCS(=O)(=O)N1CC(=O)N(c2cccc(Cl)c2)C(C)(C(=O)NC2CCCCC2)C1 (centres undefined)	i
Cc1cccc(CC(=O)N2C[C@@H](Oc3ccccc3)C[C@@H]2C(=O)N2CCOCC2)c1	i
CCNc1ncnc2sc3c(c12)CCN(C(=O)COC)C3	35µM*
Cc1cc(N(C)CC(C)N2CCOCC2)n2nccc2n1 (centres undefined)	i
O=c1cc(-c2cccnc2)oc2c(NCC3CCOCC3)nccc12	i
O=C(NCC1CCCO1)c1ccc(COc2ccccc2)cc1 (centres undefined)	i
CCN(CC)c1cc(CCC(=O)N(C)Cc2ccccc2)ccn1	22µM*
CN1CCC(C(=O)N2CCC3(CC2)CN(C(=O)Cc2ccc(Cl)cc2)CCO3)CC1	i
O=S(=O)(c1cccnc1)N1CCCC2(C1)Nc1cccnc1NC2=NCc1ccccc1 (centres undefined)	28µM*
CC(N)COc1ccccc1C(F)(F)F (centres undefined)	i
Cn1ccc2c(C(=O)NCCc3cnc[nH]3)nc(-c3cccnc3)cc21	i
COc1ccc(S(=O)(=O)NCCNc2ncnc3c2c(C)nn3C)cc1	i
COc1ccc(CCNC(=O)c2c(O)nc3c(C)cccn3c2=O)cc1OC	i
Cc1ccc2c(COC(=O)C3=NNC(=O)CC3)cc(=O)oc2c1	i
CC(C)NC(=S)N(CCc1ccncc1)C(C)C	i
COc1ccc2c(C)c(C(=O)N(C)Cc3csc(C(C)C)n3)oc2c1	i
COC(=O)C1=C(C)OC(N)=C(C#N)C1c1ccccc1C (centres undefined)	i
O=C(c1cscn1)N1CCC(F)(c2nc(-c3ccncc3)no2)CC1	i
O=C(CCn1cnnn1)N1CCc2nn(Cc3ccccc3)c(=O)n2CC1	i
O=C(Nc1ccccc1)c1ccc(Cn2ccn3nc4c(c3c2=O)CCCC4)cc1	22µM*
Cc1ccc(-c2cc3c(=O)n(CCNC(=O)c4nn(C)c5ccccc45)ccn3n2)c(C)c1	28µM*
O=C1CCCCC(Cc2ccccc2)(C(=O)NCc2ccc(F)cc2)N1 (centres undefined)	i
c1cc(-c2ccnc3nc(C4CCC4)nn23)ccn1	28µM*
SMILES	KDM5B inhibitor
COc1ccc(-c2ccc3c(c2)C(=O)N2CC[C@H](NC(=O)c4cccs4)[C@H]2C(=O)N3)c(OC)c1	28µM*
O=C(COc1ccc2c(=O)c(Oc3ccc(F)cc3)coc2c1)Nc1ccc(N2CCOCC2)cc1	i
CCN1CC(c2ccccc2)CC2(CCN(Cc3cnc(SC)nc3)CC2)C1 (centres undefined)	i
CC(C)NC(=O)N[C@H]1CCN2C(=O)c3cc(-c4ccccc4F)ccc3NC(=O)[C@H]12	i
CC(=O)Nc1cccc(C(=O)OCC(=O)N2CCOCC2)c1	i
O=C(COc1ccccc1Cl)Nc1ccc(-n2cnnn2)cc1	i
Cc1ccc(-c2nc(C(=O)NCc3ccccc3Cl)no2)cc1	i
CCn1cc(CN2CCC3(CC2)CN(C)CC3COC)cn1 (centres undefined)	25µM*
COc1ccccc1N1CCN([C@@H]2[C@H](O)[C@H](CO)O[C@@H]2CNC2CCCCC2)CC1	i
CC(C)c1ccc(C(=O)N2C3CCCC2CC(=O)C3)cc1	i
CCCCn1c(=O)[nH]c(=O)c2c1nc(-c1ccncc1)n2CCC	i
COc1cc(/C=C/C(=O)OCC(=O)N2CCCC2)cc(OC)c1OC	i
COc1ccc(OC)c(NC(=O)Cn2c(=O)n(-c3ccccc3)c(=O)c3c2cc(C)n3C)c1	i
NCc1ccc(-c2cccc(Cl)c2)cc1	i
Cc1oc(-c2cccc(Cl)c2)nc1CSCC(=O)NCc1ccccc1Cl	i
CC(C)C(=O)Nc1ccc2[nH]cc(C(C(=O)O)N3CCN(c4ccc(Cl)cc4)CC3)c2c1 (centres undefined)	i
O=C(c1ccc(F)cc1Cl)N1CCC(c2n[nH]c(=O)n2-c2ccccc2)CC1	i
COc1ccc(N2CCN(C(CNC(=O)C(C)(C)C)c3ccco3)CC2)cc1 (centres undefined)	i
c1coc(-c2nnc(CSc3ccc4c(c3)OCCCO4)o2)c1	i
CCCn1c(CCC(=O)Nc2cc(OC)cc(OC)c2)nc2cccnc21	i
O=C(Nc1ccc(Cl)cc1)c1ccc(Cn2ccn3nc4c(c3c2=O)CCCC4)cc1	i
CN(Cc1ccc2nonc2c1)C(=O)c1cccc(CC2CCNCC2)c1	i
CCOCCN1C(=O)COC[C@@H]1[C@H](O)c1ccc(NC(=O)C(CC)CC)cc1	i
O=C(NCC1CCOCC1)C1CC(=O)N(c2n[nH]c3ccccc23)C1 (centres undefined)	i

High-throughput results: PubChem, National Center for Advancing Translational Sciences (NCATS)
